Rows were chosen to be rich in hits. Some 2.8% of all compounds tested hit in one or more screens of this group.
HSP90 inh: blocks HSP90-mediated luciferase refolding in reticulocyte lysate; Rabbit reticulocyte lysate, luciferase refolding luminescence, 3 h; inhibition, % at 5.6 µM; 0.91% of 290,000 active; AID 1789;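 active = inhibition above the screen-wide mean plus 3 SD, computed separately per campaign, cut at about 16% in these data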;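 note: inhibitors lower the luminescence because luciferase stays unfolded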
Platelet DG rel: platelet dense granule release activity. human platelet-rich plasma, SFLLRN dense granule ATP release, luminescence. inhibition, %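 (compounds screened at 7.5 µM in platelet-rich plasma)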. 0.22% of 300,000 active;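 active = mean replicate score, as percent of positive control, at or above 50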
SENP6 inh: inhibitors of human SENP6 protease; 1.8% of 330,000 active; Recombinant SENP6 catalytic domain, aminoluciferin luminescence; AID 2599; Q9GZR1; inhibition, % at 10 µM;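 active = inhibition above about 50% at the single tested dose, limit read from the data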
SENP8 block-1: SENP8 (human) protease inhibition; inhibition, % at 20 µM; recombinant SENP8, Nedd8 substrate fluorescence; 0.64% of 360,000 active; in the data active = inhibition mostly above about 40%, no sharp cut-off; inactive = mostly below about 27%
Target sequence (Q96LD8 whole entry, looked up): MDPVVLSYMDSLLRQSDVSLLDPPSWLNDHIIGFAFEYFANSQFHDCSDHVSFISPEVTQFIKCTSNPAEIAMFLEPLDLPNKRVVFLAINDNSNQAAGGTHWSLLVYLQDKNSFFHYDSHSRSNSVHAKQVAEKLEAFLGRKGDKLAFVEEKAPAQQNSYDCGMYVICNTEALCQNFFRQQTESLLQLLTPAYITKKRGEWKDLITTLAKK
SENP8 block-2: SENP8 protease inhibition; Q96LD8; purified SENP8, Z-RLRGG-aminoluciferin cleavage, luminescence; inhibition, % at 10 µM; 1.2% of 330,000 active; AID 2540; in the data active = inhibition above about 50%
SENP7 inh: blocks the human protease SENP7; 1.5% of 330,000 active; inhibition, % at 5 µM; Q9BQF6; recombinant SENP7, Z-RLRGG-aminoluciferin luminescence, 40 min;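 active = inhibition above about 50% at the single test dose, limit read from the data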
SENP8 confirm: human SENP8 inhibition, confirmed; shares compounds with SENP7 inh; Recombinant SENP8, Z-RLRGG-aminoluciferin luminescence, 60 min; inhibition, % at 12.5 µM; 40% of 6,200 active; AID 488912;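 active = mean inhibition across replicates above about 50%, limit read from the data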
SENP6 conf: confirmation of human SENP6 protease inhibitors | shares compounds with SENP7 inh | recombinant SENP6, Z-RLRGG-aminoluciferin luminescence | inhibition, % at 12.5 µM | 58% of 6,200 active | AID 488915
SENP7 confirm: confirmation of human SENP7 protease inhibitors; shares compounds with SENP7 inh; recombinant SENP7, Z-RLRGG-aminoluciferin luminescence, 40 min; inhibition, % at 12.5 µM; 69% of 6,200 active; AID 488917
Casp3 SENP sel: inhibits human caspase-3 in SENP selectivity test. shares compounds with SENP7 inh. purified caspase-3, Z-DEVD-aminoluciferin luminescence, 60 min. inhibition, % at 12.5 µM. 60% of 6,200 active. AID 488918;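 active = mean inhibition above about 50%, limit read from the data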
Target sequence (P42574 28-227 limits assumed): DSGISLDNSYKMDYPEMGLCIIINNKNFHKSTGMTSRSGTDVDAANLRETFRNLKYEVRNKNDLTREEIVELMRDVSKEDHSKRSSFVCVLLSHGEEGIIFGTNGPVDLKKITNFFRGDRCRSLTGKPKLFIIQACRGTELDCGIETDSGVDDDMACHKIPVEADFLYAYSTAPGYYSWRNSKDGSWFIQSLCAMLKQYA
SENP luc ctr: counter-screen for SENP inhibitors: luminescence interference; shares compounds with SENP7 inh; Pre-incubated SENP8/Z-RLRGG-aminoluciferin, luciferase luminescence interference; inhibition, % at 12.5 µM; 39% of 6,200 active; AID 488919;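 active = mean inhibition above about 50% when retested at one dose, limit read from the data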
Of the large screens only hits and unclear results are named; the others gave an inactive call (follow-up assays come after a bar, where shown).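 Rule for the calls, unless noted: active = mean inhibition above about 50% in the one-dose retest (limit read from the data); inactive = the rest.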

Clc1ccccc1N=C1NN=C(c2cccs2)CS1	SENP6 inh 68, SENP8 block-2 77, SENP7 inh 74 | SENP8 confirm 85 | SENP6 conf 86 | SENP7 confirm 97 | Casp3 SENP sel 69 | SENP luc ctr 77
O=[N+]([O-])c1ccc(/C=N\N2CCN(c3ccc(Cl)cc3)CC2)cc1	none
CCN(CC)CC(=O)Nc1ccc(-c2nc3cc(NC(=O)CN(CC)CC)ccc3o2)cc1	none
CC(C)Cc1csc(NC(=O)c2ccc(Cl)cc2)c1C(=O)O	SENP6 inh 94, SENP8 block-2 91 | SENP8 confirm 95 | SENP6 conf 97 | SENP7 confirm 99 | Casp3 SENP sel 87 | SENP luc ctr 76
O=c1oc(-c2ccc([N+](=O)[O-])cc2)nc2ccccc12	none
O=c1c2ccccc2nnn1CSc1ccccc1F	SENP8 block-2 61.3, SENP7 inh 67.6 | SENP8 confirm 77.6 | SENP6 conf 77.2 | SENP7 confirm 93.6 | Casp3 SENP sel 83.5 | SENP luc ctr 79.2
Cc1ccc(C2=Nc3ccccc3N=C(C(Cl)Cl)C2)cc1	SENP6 inh 84.3, SENP8 block-2 69.2, SENP7 inh 58.3 | SENP8 confirm inactive | SENP6 conf inactive | SENP7 confirm 72.3 | Casp3 SENP sel 85.5 | SENP luc ctr 80.0
COc1cc(C=C2CN(C)C(=O)C2=O)ccc1O	none (no result: HSP90 inh, Platelet DG rel, SENP6 inh, SENP8 block-2, SENP7 inh)
Cc1cccc(N2CCN(C(=O)[C@H](C)N3C(=O)C4CC=CCC4C3=O)CC2)c1C (stereo not given in full)	none (no result: HSP90 inh, Platelet DG rel)
Cc1ccc(NC(=O)CCC(=O)c2cccs2)nc1	none (no result: HSP90 inh)
O=C(O)c1cccc(N/N=C/c2cc(Br)cc(Br)c2O)c1	SENP6 inh 77, SENP8 block-2 74 | SENP8 confirm inactive | SENP6 conf 90 | SENP7 confirm 95 | Casp3 SENP sel inactive | SENP luc ctr 77
Nc1ccc(/C=C/c2ccc3ncccc3c2)cc1	SENP6 inh 59.5, SENP8 block-2 52.5, SENP7 inh 73.8 | SENP8 confirm inactive | SENP6 conf 57.3 | SENP7 confirm 79.5 | Casp3 SENP sel inactive | SENP luc ctr inactive
Cc1cccc(Nc2nc3ccccc3s2)c1C	SENP6 inh 68.9, SENP8 block-2 65.0, SENP7 inh 82.6 | SENP8 confirm inactive | SENP6 conf 73.8 | SENP7 confirm 94.1 | Casp3 SENP sel 59.3 | SENP luc ctr inactive
CCN(CC(=O)Nc1ccc(NC(C)=O)cc1)C(=O)c1cccnc1Sc1ccc(C)c(C)c1	none (no result: HSP90 inh)
CC(C)CC(=O)Nc1c2c(nn1-c1cccc(Cl)c1)CS(=O)C2 (stereo not given)	none
CNC(=S)N(CCCN(C)C)Cc1cc2cc3c(cc2[nH]c1=O)OCCO3	none
CC1(C)CC(=O)c2sc(NC(=O)c3cccs3)nc2C1	SENP6 inh 80, SENP8 block-2 52, SENP7 inh 66 | SENP8 confirm 63 | SENP6 conf 64 | SENP7 confirm 88 | Casp3 SENP sel 87 | SENP luc ctr inactive
Cc1cc(=O)[nH]c(SCc2ccccc2)n1	none
Cc1cccc(C(=O)Nc2scc(CC(C)C)c2C(=O)O)c1	none
Cc1nc2sc(-c3ccccc3)cc2c(=O)[nH]1	HSP90 inh 17, SENP6 inh 86, SENP8 block-2 76 | SENP8 confirm inactive | SENP6 conf 82 | SENP7 confirm 98 | Casp3 SENP sel 92 | SENP luc ctr inactive
Nc1[nH]n(-c2ccccc2)c(=O)c1N=Nc1ccccc1	SENP6 inh 72.1, SENP7 inh 67.0 | SENP8 confirm inactive | SENP6 conf inactive | SENP7 confirm 83.1 | Casp3 SENP sel inactive | SENP luc ctr inactive
Cc1nc(Nc2nc3ccccc3o2)nc(C)c1C	SENP6 inh 58.0, SENP7 inh 63.2 | SENP8 confirm inactive | SENP6 conf 51.7 | SENP7 confirm 86.9 | Casp3 SENP sel 80.5 | SENP luc ctr inactive
COc1ccc2c(c1OC)C(=O)OC2Nc1nc(-c2ccc(-c3ccccc3)cc2)cs1 (stereo not given)	SENP6 inh 83, SENP8 block-2 69, SENP7 inh 63 | SENP8 confirm 51 | SENP6 conf inactive | SENP7 confirm 56 | Casp3 SENP sel inactive | SENP luc ctr 74
O=C(/C=C/c1ccc([N+](=O)[O-])cc1)Nc1cccnc1	SENP6 inh 71, SENP7 inh 58 | SENP8 confirm inactive | SENP6 conf 64 | SENP7 confirm 92 | Casp3 SENP sel 77 | SENP luc ctr inactive
Cc1ccc(CN2CCN(Cc3ccncc3)CC2CCO)o1 (stereo not given)	SENP6 inh 76.2 | SENP8 confirm inactive | SENP6 conf inactive | SENP7 confirm inactive | Casp3 SENP sel inactive | SENP luc ctr inactive
CC1CCCN(c2ncnc3c2cnn3-c2ccccc2)C1 (stereo not given)	SENP6 inh 64, SENP8 block-2 62 (no result: HSP90 inh) | SENP8 confirm inactive | SENP6 conf inactive | SENP7 confirm 68 | Casp3 SENP sel inactive | SENP luc ctr 53
[O-]/C(=C(\C(=S)Nc1cccc2ccccc12)[n+]1ccccc1)c1cccs1	SENP6 inh 56.1 | SENP8 confirm inactive | SENP6 conf inactive | SENP7 confirm inactive | Casp3 SENP sel inactive | SENP luc ctr inactive
c1ccc(-c2cc3ccccc3cn2)cc1	SENP6 inh 84, SENP8 block-2 82, SENP7 inh 91 (no result: HSP90 inh, Platelet DG rel) | SENP8 confirm 65 | SENP6 conf 85 | SENP7 confirm 96 | Casp3 SENP sel 77 | SENP luc ctr inactive
CC1=CC(=C(C#N)c2nc3ccccc3s2)C=C(C)N1CC1CCCO1 (stereo not given)	SENP6 inh 82.0 | SENP8 confirm inactive | SENP6 conf inactive | SENP7 confirm inactive | Casp3 SENP sel inactive | SENP luc ctr inactive
CCCCn1c(N)c(N(CCOC)C(=O)c2ccc(N3CCCC3)c([N+](=O)[O-])c2)c(=O)[nH]c1=O	none (no result: HSP90 inh)
Cc1cc(C(=O)Nc2ccc(N3CCOCC3)c(Cl)c2)c(C)o1	SENP6 inh 77, SENP8 block-2 57, SENP7 inh 58 | SENP8 confirm 71 | SENP6 conf 69 | SENP7 confirm 88 | Casp3 SENP sel 77 | SENP luc ctr 74
C[C@@H]1CN([C@@H](C)CO)C(=O)CCCn2nncc2CO[C@@H]1CN(C)C(=O)Nc1cccc(Oc2ccccn2)c1	none (no result: HSP90 inh, Platelet DG rel, SENP6 inh, SENP8 block-2, SENP7 inh)
Cc1nc(/C(N)=N/OC(=O)c2ccc(Cl)cc2)c(C(F)(F)F)o1	SENP6 inh 69.2, SENP8 block-2 58.0, SENP7 inh 81.7 | SENP8 confirm 74.4 | SENP6 conf 69.8 | SENP7 confirm 94.1 | Casp3 SENP sel 88.5 | SENP luc ctr 78.3
O=C(N/N=C/c1ccc(OCc2ccc(F)cc2)cc1)c1ccccc1	none
CCCC(=O)N1CCC1(C)C(=O)Nc1ccc(-n2cccc2)cc1 (stereo not given)	none (no result: HSP90 inh, Platelet DG rel, SENP6 inh, SENP8 block-2, SENP7 inh)

Screening data as filed in PubChem.
